Experiment [1] is described as follows: qHTS assay for small molecules that induce genotoxicity in human embryonic kidney cells expressing luciferase-tagged ATAD5 (AID 651632). Further: nearly all actives have a fitted effect of over 15% in size. A digest of the protocol: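 A rise in luciferase signal from ATAD5-tagged HEK293T cells marks genetic stress. Cells were exposed to compounds for 16 hr at 37C, 5% CO2, then luciferase was quantified after a 30 min room-temperature incubation with Amplite.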

Experiment [2] is described as follows: qHTS assay for small molecule agonists of the p53 signaling pathway - cell viability (AID 651633; calls by dose curve;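 further: p53RE-bla HCT reporter cells with a stable beta-lactamase p53 reporter; series mostly up to about 83 µM; nearly all actives have a fitted effect of over 30% in size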). The procedure, abridged:
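p53RE-bla cells, seeded at 4,000 per well and rested 5 h at 37 C/5% CO2, received compounds in DMSO for 16 h at 37 C. CellTiter-Glo was then added, and luminescence was read after 30 min at room temperature to gauge cytotoxicity.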
For orientation: In qHTS, concentration-response curves come from the screen itself.

A short description of experiment [3]: qHTS assay for small molecules that induce genotoxicity in human embryonic kidney cells expressing luciferase-tagged ATAD5 - cell viability (AID 651634; calls by dose curve; further: nearly all actives have a fitted effect of over 25% in size; further: potency means the concentration at half of the fitted maximal effect). A digest of the protocol:
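Cytotoxicity counter-readout: after 15.5 hr compound treatment at 37C, live-cell protease activity in ATAD5-luciferase HEK293T cells measured by CellTiter-Fluor fluorescence, 30 min development at 37C.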

Experiment [4] can be described thus: qHTS assay for small molecule disruptors of the mitochondrial membrane potential - cell viability (AID 720634; calls by dose curve;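 further: human HepG2 liver cancer cells; series mostly up to about 83 µM; nearly all actives have a fitted effect of over 20% in size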). A digest of the protocol: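 Cytotoxicity was quantified from ATP content by CellTiter-Glo luminescence in the same wells as the MMP dye read-out. HepG2 (2,000 cells/well) were plated overnight and exposed to compounds for 1 hr at 37 C.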
Experiment [5] in a line: qHTS assay to test for compound auto fluorescence at 590 nm (red) in HepG2 cells (AID 720674). A digest of the protocol: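 Rose Bengal sodium served as the red fluorophore standard. HepG2 monolayers (overnight attachment, MEM with 10% FBS) were exposed to test compounds for 1 hr at 37 C and read at Ex 540/Em 590 nm.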
A short description of experiment [6]: qHTS assay to test for compound auto fluorescence at 535 nm (green) in HepG2 cells (AID 720675).
Experiment [7] is described as follows: qHTS assay to test for compound auto fluorescence at 460 nm (blue) in HEK293 cells (AID 720678). The procedure, abridged:
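After cell attachment (4-5 hr, 37C), compounds were pinned onto HEK293 monolayers in 10% dialyzed FBS medium. The blue channel (405/460 nm) was read following overnight culture. Equivalency was calculated against triamterene.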

Experiment [8] is described as follows: qHTS assay to test for compound auto fluorescence at 590 nm (red) in HEK293 cells (AID 720679). The procedure, abridged:
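Plates of HEK293 cells (10% dialyzed FBS) are treated with 23 nL compound or DMSO vehicle after a 4-5 hr attachment period, incubated overnight at 37C, and read for red fluorescence at 540/590nm.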

Experiment [9] in a line: qHTS assay for small molecule disruptors of the mitochondrial membrane potential (AID 720635). Further: potency means the concentration at half of the fitted maximal effect. The procedure, abridged:
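HepG2 cells (2,000/well) attached overnight at 37C, then took compound for 1 hr at 37C, 5% CO2. Mito-MPS dye was added for 30 min; fluorescence was read at 490/535 nm (monomers) and 540/590 nm (aggregates).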

A number with no mark means an inactive call. Records with an inconclusive call do not appear. Active and inactive are the calls of the source. Unless noted, the call rests on the fitted dose curve; in most records, active means well fitted curve in the direction sought with a large enough effect in the repeat runs; inconclusive means weak or mixed curves; inactive means no such curve, though single readings can be large; an effect the other way counts as inactive or inconclusive.
On the % scale 0 is the no-effect control and ±100 the full control effect.

In the case of `CCCCOc1cc(C(=O)OCCN(CC)CC)ccc1N`, the Potency result in experiment [1], in experiment [2], in experiment [3] and in experiment [4] was “inactive” each time. In experiment [5], the fluorescence, relative to Rose Bengal was -0.373% [at 18.6 µM]. In addition, the fluorescence, % of fluorescein control in experiment [6] was -0.0083% [at 18.6 µM]. The fluorescence, % of triamterene in experiment [7] was 0.0068% [at 18.6 µM]. For the same compound, in [8], the fluorescence, % of fluorescent control is 0.112% [at 18.6 µM].

`CN(c1nccc(=O)[nH]1)C1CCN(c2nc3ccccc3n2Cc2ccc(F)cc2)CC1`: the Potency entry in experiment [1], in experiment [2], in experiment [3], in [4] and in experiment [7] was “inactive” each time. For the same compound, the outcome in [5], in experiment [6] and in experiment [8] was inactive.

As for `O=[N+]([O-])c1cccc(Cl)c1Cl`, the Potency result in [1], in [3], in [4] and in experiment [9] was “inactive” in each case. Also, the result in [5], in experiment [6] and in experiment [8] was inactive.

As for `O=C(Cl)c1ccc([N+](=O)[O-])cc1`, the Potency result in experiment [1], in [3], in experiment [4] and in experiment [9] was “inactive” throughout. The call in experiment [5] and in [6] was inactive.

As to `C=CC(=O)OCCOC(=O)CCC(=O)O`, the Potency result in [1], in [2], in experiment [3], in experiment [4] and in [7] was “inactive” throughout. Also, the outcome in experiment [5], in [6] and in [8] was inactive.

Consider `CCOC(=O)CC(C)C`, for which the Potency entry in [1], in experiment [2], in experiment [3], in experiment [4] and in experiment [7] was “inactive” each time. In addition, the compound was classed as inactive in experiment [5] and in experiment [8].

With `COc1ccc([C@@H]2Sc3ccccc3N(CCN(C)C)C(=O)[C@@H]2OC(C)=O)cc1`, the Potency entry in experiment [1], in experiment [3], in experiment [4], in [9] and in experiment [7] was “inactive” each time. The compound was called inactive in experiment [5] and in experiment [8].

With `CCOC(=O)[C@H](CCc1ccccc1)N[C@H]1CCc2ccccc2N(CC(=O)O)C1=O`, the Potency entry in [1], in experiment [2], in experiment [3] and in experiment [4] was “inactive” throughout. Moreover, the outcome in experiment [5], in experiment [6] and in experiment [8] was inactive.

As for `c1ccc(CNCc2ccccc2)cc1`, the Potency entry in experiment [1], in [2], in [3], in [4] and in [7] was “inactive” each time. Besides, the call in experiment [5] and in [8] was inactive.

As for `OCCC1CCCCN1` (stereo not drawn), the Potency entry in [1], in experiment [2], in experiment [3], in experiment [4] and in [7] was “inactive” each time. Moreover, the result in [5], in experiment [6] and in experiment [8] was inactive.

On to `C=C(C)C(=O)OCCN(C)C`, for which the Potency result in experiment [1], in [2], in experiment [3] and in experiment [7] was “inactive” in each case. Further, the compound was called inactive in [5], in [6] and in experiment [8].

Turning to `N#Cc1cc2ccccc2c2ccccc12`, the Potency result in experiment [1], in experiment [2], in [3] and in [7] was “inactive” throughout. Further, the Potency in [9] was 38.8 µM (active). The compound was classed as inactive in [5], in experiment [6] and in [8].

Regarding `CCCCCCc1ccc(N)cc1`, the Potency entry in [1], in experiment [2], in [3], in [4] and in experiment [7] was “inactive” throughout. Besides, the compound was classed as inactive in experiment [5], in [6] and in [8].

As to `NC(N)=N/N=C/c1c(Cl)cccc1Cl`, the Potency result in experiment [1], in [2], in [3], in experiment [4] and in [7] was “inactive” each time. Also, the outcome in [5] was inactive.

Regarding `O=C(O)COC(=O)Cc1ccccc1Nc1c(Cl)cccc1Cl`, the Potency entry in experiment [1], in [2], in experiment [3] and in experiment [4] was “inactive” each time. The fluorescence, relative to Rose Bengal in experiment [5] is 0.242% [at 18.6 µM]. Besides, the fluorescence, % of fluorescein control in experiment [6] is -0.151% [at 18.6 µM]. Besides, the fluorescence, % of triamterene in experiment [7] is 0.0454% [at 18.6 µM]. Also, the fluorescence, % of fluorescent control in experiment [8] is -0.0045% [at 18.6 µM].

On to `CCOC(=O)C1=C(C)NC(C)=C(C(=O)OC)C1c1cccc([N+](=O)[O-])c1` (stereo not drawn), for which the Potency result in experiment [1], in [2] and in [7] was “inactive” in each case. The Potency in experiment [9] was 26.6 µM (active). Moreover, the outcome in experiment [5], in experiment [6] and in [8] was inactive.

`CN1CCN(C2=Nc3ccccc3Sc3ccc(Cl)cc32)CC1`: the Potency entry in experiment [1], in [2], in experiment [3] and in experiment [4] was “inactive” throughout. The call in experiment [5], in experiment [6] and in experiment [8] was inactive.

For `CCCCCC/C=C/C=O`, the Potency result in [1], in [2], in experiment [3], in experiment [4] and in [7] was “inactive” each time. Also, the compound was called inactive in experiment [5], in [6] and in experiment [8].

As for `c1ccc(OCc2ccc(CCCN3CCOCC3)cc2)cc1`, the Potency entry in experiment [1], in experiment [2], in experiment [3], in experiment [4] and in [7] was “inactive” in each case. Besides, the call in experiment [5], in experiment [6] and in [8] was inactive.

Regarding `CCC(=O)OC(C)(C)C1CC=C(C)CC1` (stereo not drawn), the Potency entry in experiment [1], in [2], in experiment [3], in experiment [4] and in [7] was “inactive” in each case. The outcome in experiment [5], in experiment [6] and in experiment [8] was inactive.

As for `CC(C(=O)O)c1ccc(C(=O)c2ccccc2)s1` (stereo not drawn), the Potency result in [1], in [2] and in experiment [3] was “inactive” in each case. Also, the fluorescence, relative to Rose Bengal in [5] is -0.233% [at 18.6 µM]. The fluorescence, % of triamterene in experiment [7] was 0.0309% [at 18.6 µM]. For the same compound, the fluorescence, % of fluorescent control in experiment [8] is -0.0493% [at 18.6 µM].

For `CN1CCC(OC(c2ccccc2)c2ccccc2)CC1`, the Potency result in [1], in [2], in [3] and in [4] was “inactive” in each case. Moreover, in [5], the fluorescence, relative to Rose Bengal is -0.513% [at 18.6 µM]. Moreover, in experiment [6], the fluorescence, % of fluorescein control was -0.0945% [at 18.6 µM]. For the same compound, the fluorescence, % of triamterene in [7] was -0.105% [at 18.6 µM]. Also, the fluorescence, % of fluorescent control in experiment [8] was 0.0005% [at 18.6 µM].

For the compound `CC(=O)O[C@@H]1C(=O)O[C@@H]2[C@H]1OC(=O)[C@@H]2OC(C)=O`, the Potency result in experiment [1], in experiment [2], in experiment [3], in experiment [4] and in [7] was “inactive” in each case. In addition, the outcome in [5], in experiment [6] and in [8] was inactive.

Consider `CCCCOC(=O)/C=C\C(=O)OCCCC`, for which the Potency result in experiment [1], in experiment [2], in [3], in experiment [4] and in experiment [7] was “inactive” each time. For the same compound, the compound was classed as inactive in experiment [5] and in experiment [8].

Take `c1ccc(-c2nc[nH]c2-c2ccccc2)cc1`: the Potency entry in experiment [1], in [2], in experiment [3], in [4] and in experiment [7] was “inactive” throughout. The compound was called inactive in experiment [5], in experiment [6] and in [8].

`Nc1cnn([C@@H]2O[C@H](CO)[C@@H](O)[C@H]2O)c(=O)n1`: the Potency entry in [1], in experiment [2], in experiment [3] and in [4] was “inactive” in each case. In addition, the compound was classed as inactive in experiment [5] and in experiment [8].

With `Cc1ccc(O)c([C@H](CCN(C(C)C)C(C)C)c2ccccc2)c1`, the Potency entry in [1], in experiment [2], in [4] and in [7] was “inactive” in each case. Also, the outcome in experiment [5] was inactive.

Regarding `CCCCCCCCC(CO)CCCCCC` (stereo not drawn), the Potency entry in experiment [1], in [3], in experiment [4] and in experiment [7] was “inactive” each time. Besides, the call in experiment [5], in [6] and in [8] was inactive.

On to `CN1CCC[C@@H]1c1cccnc1`, for which the Potency result in experiment [1], in experiment [3], in experiment [4], in experiment [9] and in experiment [7] was “inactive” in each case. Besides, the compound was classed as inactive in [5], in [6] and in experiment [8].

With `CN1CCN(C2=Nc3cc(Cl)ccc3Nc3ccccc32)CC1`, the Potency result in experiment [1], in experiment [2], in experiment [4] and in [7] was “inactive” in each case. In addition, the compound was classed as inactive in experiment [5] and in experiment [8].

In the case of `CCCCCCCCCC=O`, the Potency result in experiment [1], in [2], in [3], in experiment [4] and in experiment [7] was “inactive” in each case. In [5], the compound was classed as inactive.

As to `O=C(/C=C/c1ccc(O)c(O)c1)O[C@@H]1C[C@](O)(C(=O)O)C[C@@H](O)[C@H]1O`, the Potency entry in experiment [1], in [2], in experiment [3], in experiment [4] and in experiment [7] was “inactive” each time. Moreover, the result in experiment [5], in [6] and in [8] was inactive.

On to `CNCC[C@@H](Oc1ccccc1C)c1ccccc1`, for which the Potency result in experiment [1], in experiment [2], in [3] and in experiment [4] was “inactive” each time. Further, the outcome in experiment [5] and in experiment [8] was inactive.

For the compound `CCCCOc1ccc(CC(=O)NO)cc1`, the Potency result in experiment [2] and in [4] was “inactive” each time. Besides, the Potency in experiment [3] is 9.02 µM (active). Further, the fluorescence, relative to Rose Bengal in [5] is 0.376% [at 18.6 µM]. The fluorescence, % of fluorescein control in [6] is 0.007% [at 18.6 µM]. The fluorescence, % of triamterene in [7] is -0.0396% [at 18.6 µM].

The values above are taken from PubChem BioAssay (Tox21).
